Unmarked numbers belong to inactive results. Inconclusive results are not listed. Entries that show only a call come without a potency. Activity calls are given as the source filed them. Unless noted, calls follow the shape of the dose curve; as a rule, active = well fitted curve in the direction sought with a large enough effect in the repeat runs; inconclusive = weak or mixed curves; inactive = no such curve, though single readings can be large; an effect the other way counts as inactive or inconclusive.
How the values were obtained:
[1] = qHTS assay to identify small molecule antagonists of the constitutive androstane receptor (CAR) signaling pathway - cell viability counter screen (AID 1224837); also: nearly all actives have a fitted effect of over 45% in size; also: potency is read from the fitted curve at half-maximal effect
Summary of the method: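 To flag cytotoxic false antagonists, HepG2 hCAR/CYP2B6-2.2kb cells were treated 23 hr with 15-concentration compound series and 50 nM CITCO at 37 C/5% CO2; CellTiter-Fluor fluorescence was the measured end point.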

[2] = biological target: Nuclear receptor subfamily 1 group I member 3 (Homo sapiens) (UniProt Q14994); assay: qHTS assay to identify small molecule antagonists of the constitutive androstane receptor (CAR) signaling pathway (AID 1224838);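 also: HepG2 cells stably expressing hCAR with CYP2B6 luciferase reporter stimulated by CITCO; nearly all actives have a fitted effect of over 40% in size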
Summary of the method: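 Human hepatoma HepG2 cells expressing hCAR and a CYP2B6 promoter (2.2 kb) luciferase construct; compound titration (15 points) with 50 nM CITCO final, 24 h at 37 C/5% CO2; luminescence via ONE-Glo after 30 min at room temperature.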

[3] = qHTS assay to identify small molecule antagonists of the estrogen related receptor signaling pathway with the pleiotropic PPARgamma coactivator (PGC) from Tox21 10K library (AID 1224841; call rule not given here; also: actives are mostly falling curves and most rising ones were filed inactive; nearly all actives have a fitted effect of over 50% in size; also: potency is read from the fitted curve at half-maximal effect)
Summary of the method: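 Test chemicals dissolved in DMSO were applied to pre-incubated (6 h) PGC/ERR cells at 2,000 cells/well for an 18 h, 37 C treatment; reporter luminescence was then read using One-Glo.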

[4] = biological target: Thyrotropin receptor (Homo sapiens) (UniProt P16473); assay: qHTS assay to identify small molecule agonists of the thyroid stimulating hormone receptor (TSHR) signaling pathway (AID 1224843; calls by dose curve; also: nearly all actives have a fitted effect of over 45% in size; also: potency is read from the fitted curve at half-maximal effect)
Summary of the method: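 HEK293/TSHR, 800 cells/well; cpd 30 min RT; add cAMP-d2 + anti-cAMP-cryptate, 1 h RT; fluorescence read on plate reader. 15-pt titration, n=3.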

[5] = qHTS assay to identify small molecule agonists of the hypoxia (HIF-1) signaling pathway - cell viability counter screen (AID 1224844; calls by dose curve; also: nearly all actives have a fitted effect of over 50% in size; also: potency is read from the fitted curve at half-maximal effect)
Summary of the method: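 HRE-bla ME-180; 0.5% dFBS; cpd 17 h, 37C, 5% CO2; CellTiter-Glo lum., 30 min RT, post-FRET read, same wells.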

[6] = qHTS assay to identify small molecule agonists of the hypoxia (HIF-1) signaling pathway (AID 1224846; active = well fitted activation curve with a large enough effect in the signal ratio in the repeat runs, not every such curve was filed as active; the % refers to the signal ratio)
Summary of the method: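 Reporter induction in HRE-bla ME-180 cells is taken as agonism: cells sit 5 hrs after plating, receive compounds or DMSO only, incubate 17 hrs at 37C under 5% CO2, and are loaded with CCF4-AM for beta-lactamase FRET measurement.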

[7] = qHTS assay to identify small molecule antagonists of the estrogen related receptor (ERR) signaling pathway from Tox21 library (AID 1224848); also: nearly all actives have a fitted effect of over 50% in size; also: potency is read from the fitted curve at half-maximal effect
Summary of the method: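 Compounds dissolved in DMSO are pin-transferred onto ERR reporter cells (2,000 per well) that have settled for 6 h at 37 C. Plates then incubate 18 h at 37 C before ONE-Glo luciferase reagent and a luminescence read 30 min later.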

[8] = qHTS RealTime-Glo MT Cell Viability Assay in HepG2 cells - 24 hour (AID 1224867); also: nearly all actives have a fitted effect of over 50% in size; also: potency is read from the fitted curve at half-maximal effect
Summary of the method: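 Cell number in HepG2 cultures estimated from NanoLuc luminescence generated by metabolic reduction of a prosubstrate by living cells. The homogeneous, nonlytic format allowed repeated reads at 0, 8, 16, 24, 32 and 40 h of compound exposure.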

[9] = A CellTox Green Cytotoxicity Assay to monitor cytotoxicity in HEK293 cells - 0 hour (AID 1224869); also: nearly all actives have a fitted effect of over 50% in size
Summary of the method: (§1)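 Tox21 screen in HEK293: membrane-impermeant cyanine dye fluoresces on binding dead-cell DNA; compound pinned 5 h post-seeding, plates held at 37 C, signal read repeatedly through 40 h.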

[10] = qHTS RealTime-Glo MT Cell Viability Assay in HepG2 cells - 40 hour (AID 1224870); also: nearly all actives have a fitted effect of over 50% in size; also: potency is read from the fitted curve at half-maximal effect
Summary of the method: (§2)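 HepG2 cells (600/well) mixed with RealTime-Glo MT reagent, settled 5 h at 37 C/5% CO2 before compound addition. Nonlytic NanoLuc luminescence from viable-cell prosubstrate reduction read repeatedly during 40 h treatment at 37 C.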

[11] = qHTS RealTime-Glo MT Cell Viability Assay in HepG2 cells - 8 hour (AID 1224873); also: nearly all actives have a fitted effect of over 55% in size; also: potency is read from the fitted curve at half-maximal effect
Summary of the method: as §2

[12] = biological target: Nuclear receptor subfamily 1 group I member 3 (Homo sapiens) (UniProt Q14994); assay: qHTS assay to identify small molecule agonists of the constitutive androstane receptor (CAR) signaling pathway (AID 1224839); also: nearly all actives have a fitted effect of over 15% in size; also: potency is read from the fitted curve at half-maximal effect;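 as to activation: HepG2 cells stably carrying human CAR and a CYP2B6 luciferase reporter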
Summary of the method: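 In this screen, CAR-driven CYP2B6 promoter activity is measured by luminescence in HepG2-CYP2B6-hCAR cells after 24 h with test compounds and 0.75 uM PK11195 (final concentration).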

[13] = qHTS assay to identify small molecule antagonists of the estrogen related receptor signaling pathway with the pleiotropic PPARgamma coactivator (PGC) from Tox21 10K library - cell viability counter screen (AID 1224840; active = well fitted cell-killing curve with a large enough effect in the repeat runs, not every such curve was filed as active; also: nearly all actives have a fitted effect of over 40% in size; also: potency is read from the fitted curve at half-maximal effect)
Summary of the method: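 Seeded PGC/ERR cells (2,000/well, 6 h, 37 C/5% CO2) get compound by pin tool; 17.5 h incubation at 37 C; CellTiter-Fluor added, 30 min, fluorescence measured.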

[14] = qHTS assay to identify small molecule agonists of the estrogen related receptor signaling pathway with the pleiotropic PPARgamma coactivator (PGC) from Tox21 10K library (AID 1224842); also: nearly all actives have a fitted effect of over 15% in size
Summary of the method: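 PGC/ERR reporter cell line, 2,000 cells per well, incubated 6 h at 37 C before 23 nL compound in DMSO was added. After 18 h at 37 C, One-Glo luminescence read following 30 min at room temperature.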

[15] = qHTS assay to identify small molecule agonists of H2AX (AID 1224845; active = well fitted activation curve with a large enough effect in the signal ratio in the repeat runs, not every such curve was filed as active; the % refers to the signal ratio)
Summary of the method: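 Wild-type CHO-K1 cells, plated overnight, exposed 3hr at 37C to 15 concentrations (0.76% DMSO final). Lysed, then HTRF anti-pH2AX (S139) cryptate and anti-H2AX-d2 antibodies, 24 hr room temperature; 665/620 nm emission read.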

[16] = qHTS assay to identify small molecule agonists of the estrogen related receptor (ERR) signaling pathway from Tox21 library (AID 1224849; calls by dose curve; also: nearly all actives have a fitted effect of over 15% in size); conditions: ERR reporter cell line, ONE-Glo luciferase, 18 h; at 92.4 µM (top of the series) unless noted
Summary of the method: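 Tox21 compounds tested for ERR agonism in an NTP reporter cell line: 18 h treatment at 37 C, then ONE-Glo luminescence.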

[17] = qHTS RealTime-Glo MT Cell Viability Assay in HEK293 cells - 32 hour (AID 1224868); also: nearly all actives have a fitted effect of over 50% in size; also: potency is read from the fitted curve at half-maximal effect
Summary of the method: (§3)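 Homogeneous bioluminescent viability format in HEK293 cells (600 cells/well). Following 5 h at 37 C/5% CO2, 23 nL compound was pintooled; the signal was measured repeatedly during 40 h incubation.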

[18] = qHTS RealTime-Glo MT Cell Viability Assay in HEK293 cells - 16 hour (AID 1224872); also: nearly all actives have a fitted effect of over 50% in size; also: potency is read from the fitted curve at half-maximal effect
Summary of the method: as §3

[19] = qHTS assay to identify small molecule agonists of H2AX - cell viability counter screen (AID 1224847; calls by dose curve; also: nearly all actives have a fitted effect of over 30% in size; also: potency is read from the fitted curve at half-maximal effect)
Summary of the method: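 Read-out: CellTiter-Glo luminescence, 30 min RT. Cells: wild-type CHO-K1, 1000/well, 10% FBS, plated overnight at 37C. Treatment: 15 concentrations, 3 hr, 37C, 0.76% DMSO.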

[20] = A CellTox Green Cytotoxicity Assay to monitor cytotoxicity in HEK293 cells - 40 hour (AID 1224871); also: nearly all actives have a fitted effect of over 45% in size; also: potency is read from the fitted curve at half-maximal effect
Summary of the method: as §1

Chain of Nuclear receptor subfamily 1 group I member 3 (Homo sapiens) (Q14994 whole entry, looked up): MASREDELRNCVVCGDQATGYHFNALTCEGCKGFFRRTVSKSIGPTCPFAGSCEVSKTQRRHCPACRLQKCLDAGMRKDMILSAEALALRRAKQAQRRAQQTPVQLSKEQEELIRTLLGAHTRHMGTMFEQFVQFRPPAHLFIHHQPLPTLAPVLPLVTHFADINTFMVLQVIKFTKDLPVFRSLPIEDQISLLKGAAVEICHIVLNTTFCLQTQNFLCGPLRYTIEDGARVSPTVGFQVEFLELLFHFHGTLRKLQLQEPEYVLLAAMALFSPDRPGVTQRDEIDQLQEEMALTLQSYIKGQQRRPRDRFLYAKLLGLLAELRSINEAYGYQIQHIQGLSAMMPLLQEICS
Chain of Thyrotropin receptor (Homo sapiens) (P16473 whole entry, looked up): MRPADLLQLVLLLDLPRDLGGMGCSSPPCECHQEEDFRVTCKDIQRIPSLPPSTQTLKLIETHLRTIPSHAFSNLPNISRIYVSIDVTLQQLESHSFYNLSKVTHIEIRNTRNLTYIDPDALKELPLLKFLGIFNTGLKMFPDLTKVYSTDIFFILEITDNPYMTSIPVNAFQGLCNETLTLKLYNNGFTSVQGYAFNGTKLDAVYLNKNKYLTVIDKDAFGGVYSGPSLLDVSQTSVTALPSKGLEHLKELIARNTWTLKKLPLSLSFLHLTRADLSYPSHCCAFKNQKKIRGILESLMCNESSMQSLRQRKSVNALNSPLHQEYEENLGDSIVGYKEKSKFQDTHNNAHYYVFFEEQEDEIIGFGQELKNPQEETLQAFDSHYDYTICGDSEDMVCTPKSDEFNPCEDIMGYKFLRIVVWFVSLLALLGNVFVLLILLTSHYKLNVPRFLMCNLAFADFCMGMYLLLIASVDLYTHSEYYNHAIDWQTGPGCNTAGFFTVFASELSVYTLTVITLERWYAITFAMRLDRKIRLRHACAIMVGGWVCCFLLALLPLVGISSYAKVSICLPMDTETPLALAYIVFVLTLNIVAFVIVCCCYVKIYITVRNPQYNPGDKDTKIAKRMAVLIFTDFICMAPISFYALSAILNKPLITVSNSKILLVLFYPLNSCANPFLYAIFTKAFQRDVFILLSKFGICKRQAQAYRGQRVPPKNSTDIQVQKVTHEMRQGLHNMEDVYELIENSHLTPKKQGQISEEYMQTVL

Row | SMILES | Potency [1] | Potency [2] | Potency [3] | Potency [4] | Potency [5] | outcome [6] | Potency [7] | Potency [8] | Potency [9] | Potency [10] | Potency [11] | Potency [12] | Potency [13] | Potency [14] | Potency [15] | activity change, positive = activation [16] | Potency [17] | Potency [18] | Potency [19] | Potency [20]
1 | CC(C)OC(=O)c1cc(C(=O)OC(C)C)cc([N+](=O)[O-])c1 | inactive | inactive | inactive | 22.2 µM (active) | inactive | inactive | inactive | inactive | inactive | inactive | inactive |  |  |  |  |  |  |  |  | 
2 | Cc1ccc(O)cn1 | inactive |  | inactive | inactive | inactive | inactive | inactive | inactive | inactive | inactive | inactive | inactive | inactive | inactive | inactive | 9.23% | inactive | inactive |  | 
3 | COc1cc(C(=O)NS(=O)(=O)c2ccccc2C)ccc1Cc1cn(C)c2ccc(NC(=O)OC3CCCC3)cc12 | inactive | inactive | inactive | inactive |  |  | inactive | inactive | inactive | inactive |  |  | inactive | inactive |  | -10.9% [at 42.5 µM] | inactive | inactive | inactive | inactive
4 | CO[Si](CCC1CCC2OC2C1)(OC)OC (stereo unspecified) | inactive |  | inactive | inactive | inactive | inactive | inactive | inactive | inactive |  | inactive | inactive | inactive | inactive | inactive | 0.732% | inactive | inactive | inactive | 
5 | C=CC(=O)OCCOCC(CC)(COCCOC(=O)C=C)COCCOC(=O)C=C | 31.9 µM (active) |  | 40.2 µM (active) | inactive |  |  | 25.3 µM (active) | 25.6 µM (active) | inactive | 32.2 µM (active) |  | inactive | 16 µM (active) | inactive |  | -76.5% |  |  |  | 
6 | CCN(CC)c1ccc(N)cc1 | 28.1 µM (active) |  | 2.5 µM (active) |  | inactive |  | 2.5 µM (active) |  | inactive |  |  | 7.05 µM (active) | 25 µM (active) | inactive |  | -77.3% | 22.5 µM (active) | 22.5 µM (active) | 51.9 µM (active) | 44.8 µM (active)
7 | CO[C@H]1C=CO[C@@]2(C)Oc3c(C)c(O)c4c(O)c(cc(O)c4c3C2=O)NC(=O)/C(C)=C\C=C/[C@H](C)[C@H](O)[C@@H](C)[C@@H](O)[C@@H](C)[C@H](OC(C)=O)[C@@H]1C | 48.9 µM (active) | inactive | inactive |  | 22 µM (active) |  |  | inactive | inactive |  | inactive |  |  | inactive |  | -31.9% | inactive | inactive | inactive | inactive
8 | CC(=O)c1ccccc1N | inactive |  |  | inactive | inactive | inactive |  | inactive | inactive |  | inactive | inactive | inactive |  | inactive |  |  |  |  | inactive
9 | CCCCCCCC/C=C\CCCCCCCC(=O)OCCOC(=O)CCCCCCC/C=C\CCCCCCCC | inactive |  |  | inactive | inactive | inactive |  | inactive | inactive | inactive | inactive | inactive | inactive |  | inactive |  | inactive |  | inactive | inactive
10 | CCOCOCC | inactive |  | inactive | inactive | inactive | inactive | inactive | inactive | inactive | inactive | inactive | inactive | inactive | inactive | inactive | 0.502% | inactive | inactive | inactive | inactive
11 | CCCCOC(=O)C(C)CC (stereo unspecified) | inactive |  | inactive | inactive | inactive | inactive | inactive | inactive | inactive | inactive | inactive | inactive | inactive | inactive | inactive | 6.06% | inactive |  | inactive | inactive
12 | CSc1c(Cl)c(Cl)c(Cl)c(Cl)c1Cl | inactive | inactive |  |  |  |  |  | inactive | inactive | inactive |  |  |  |  |  |  |  |  |  | 
13 | CCCOc1sc(C(=O)N2CCC(c3cc(CN)ccc3F)CC2)c(C)c1Br | 62.8 µM (active) |  |  |  |  |  | 49.9 µM (active) | 22.5 µM (active) |  | 28.3 µM (active) | 31.8 µM (active) | inactive | 56 µM (active) | inactive |  | -71.6% | 22.5 µM (active) | 20 µM (active) | 46.3 µM (active) | 31.8 µM (active)
14 | OCCC(O)CO (stereo unspecified) | inactive |  |  | inactive | inactive | inactive |  | inactive | inactive | inactive | inactive | inactive | inactive |  | inactive |  | inactive | inactive |  | 
15 | Oc1ccc(-c2ccc(O)cc2)cc1 | inactive |  | inactive | inactive | 49.3 µM (active) | inactive |  | inactive | inactive | inactive | inactive | 17.3 µM (active) | inactive | inactive |  |  |  |  |  | inactive
16 | CCN(CC)CCOC(=O)C1(C2CCCCC2)CCCCC1 | inactive | inactive |  |  |  |  |  | inactive | inactive | inactive | inactive |  | inactive |  |  |  |  | 21.3 µM (active) | 49.2 µM (active) | 23.9 µM (active)
17 | c1cc(OCC2CO2)cc(OCC2CO2)c1 (stereo unspecified) | inactive |  |  | inactive |  |  |  | inactive | inactive |  | inactive | inactive | 68 µM (active) |  |  |  |  |  |  | inactive
